Measured values reported in PubChem BioAssay (NCI).
This is part of a sample that, as a whole, favours compounds with a hit. Of some 79,000 tested, about 15% had one in any assay. Active and inactive are the calls of the source. Cut-off read from the data, not from the text of the source: active = growth inhibition above about 70%; inactive = the rest.

Legend:
[1] = NCI Yeast Anticancer Drug Screen. Data for the rad52 strain (AID 147);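 note: 0% = growth of vehicle-treated control cultures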; details: S. cerevisiae rad52 mutant growth inhibition, active compounds read high
Method in brief: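 Here a repair-compromised yeast strain receives each compound; its growth is then quantified and normalised to vehicle-only controls.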

[2] = NCI Yeast Anticancer Drug Screen. Data for the wt1 strain (AID 149);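 note: 0% = growth of vehicle-treated wt1 cultures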; details: S. cerevisiae wt1 strain (SPY 50644) growth inhibition, active compounds read high
Method in brief: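 Readout: yeast growth inhibition, normalised to vehicle controls, in the wt1 strain exposed to test compounds.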

[3] = NCI Yeast Anticancer Drug Screen. Data for the rad50EPP+ strain (AID 151);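 note: 0% = growth of vehicle-treated control cultures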; details: S. cerevisiae rad50 mutant strain, active compounds read high
Method in brief: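 Read-out is yeast growth inhibition relative to vehicle; cells used were the rad50EPP+ strain.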

[4] = NCI Yeast Anticancer Drug Screen. Data for the mgt1 strain (AID 153); details: S. cerevisiae mgt1 mutant growth inhibition, active compounds read high
Method in brief: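 Measured: inhibition of mgt1 yeast growth by compound, normalized to vehicle-treated cultures.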

[5] = NCI Yeast Anticancer Drug Screen. Data for the rad50 strain (AID 155);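 note: 0% = growth of vehicle-only cultures of the same strain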; details: S. cerevisiae rad50 strain growth inhibition, active compounds read high
Method in brief: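 Compounds were tested on a yeast strain with an engineered DNA damage repair alteration; the reported value is growth inhibition normalised to vehicle treatment.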

[6] = NCI Yeast Anticancer Drug Screen. Data for the mec2-1 strain (AID 157); details: S. cerevisiae mec2-1 strain, active compounds read high
Method in brief: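 Using mec2-1 yeast: add compound, measure growth, express inhibition versus vehicle-treated cultures.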

[7] = NCI Yeast Anticancer Drug Screen. Data for the rad14 strain (AID 159);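 note: 0% = growth of vehicle-treated control cultures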; details: S. cerevisiae rad14 strain growth inhibition, active compounds read high
Method in brief: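 Compound-treated yeast with a defined DNA-repair lesion; growth inhibition normalised to vehicle-treated cultures.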

[8] = NCI Yeast Anticancer Drug Screen. Data for the sgs1 mgt1 strain (AID 161);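 note: 0% = growth of cultures given vehicle only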; details: S. cerevisiae sgs1 mgt1 strain, active compounds read high
Method in brief: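 Percent growth inhibition was derived by comparing compound-exposed mutant yeast with vehicle-exposed cultures. The strain carries alterations in DNA damage repair.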

[9] = NCI Yeast Anticancer Drug Screen. Data for the CLN2oe strain (AID 163);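 note: 0% = growth of vehicle-only control cultures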; details: S. cerevisiae CLN2oe strain, active compounds read high
Method in brief: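 Whole-cell yeast growth assay. A strain engineered for altered cell-cycle control received compound, and inhibition relative to vehicle-treated cultures was recorded.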

[10] = NCI Yeast Anticancer Drug Screen. Data for the cln2 rad14 strain (AID 165);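 note: 0% = growth equal to vehicle treated cultures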; details: S. cerevisiae cln2 rad14 strain, active compounds read high
Method in brief: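 Yeast strain cln2 rad14, bearing defects in cell cycle control and DNA repair, serves as the test system; values reflect growth inhibition compared with vehicle.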

[11] = NCI Yeast Anticancer Drug Screen. Data for the bub3 strain (AID 167); details: S. cerevisiae bub3 mutant strain, active compounds read high
Method in brief: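 Growth of a checkpoint-deficient yeast mutant is measured after compound exposure. Values represent inhibition relative to vehicle.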

[12] = NCI Yeast Anticancer Drug Screen. Data for the wt2 strain (AID 169);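 note: 0% = growth of vehicle-treated yeast cultures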; details: S. cerevisiae wt2 strain growth inhibition, active compounds read high
Method in brief: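 Treated yeast vs. vehicle-treated yeast: growth inhibition determined.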

[13] = NCI Yeast Anticancer Drug Screen. Data for the mlh1 strain (AID 171);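 note: 0% = growth of vehicle-treated control cultures of the same strain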; details: S. cerevisiae mlh1 strain growth inhibition, active compounds read high
Method in brief: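 A yeast strain with a defined genetic lesion serves as the test organism. Cultures receive compound or vehicle, and growth is measured.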

[14] = NCI Yeast Anticancer Drug Screen. Data for the sgs1 strain (AID 173);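 note: 0% = growth of vehicle-only control cultures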; details: S. cerevisiae sgs1 mutant, active compounds read high
Method in brief: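 A genetically defined yeast mutant is incubated with the test compound, and its growth is compared to that of the same strain given vehicle.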

[15] = NCI Yeast Anticancer Drug Screen. Data for the mlh1 rad18 strain (AID 175); details: S. cerevisiae mlh1 rad18 strain growth inhibition, active compounds read high
Method in brief: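 Steps: expose repair-defective yeast to compound; measure growth; express inhibition against vehicle-treated controls.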

[16] = NCI Yeast Anticancer Drug Screen. Data for the rad18 strain (AID 177); details: S. cerevisiae rad18 mutant growth inhibition, active compounds read high
Method in brief: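 Measured value is growth inhibition of a yeast strain bearing a DNA repair alteration, referenced to vehicle-treated cells.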

[17] = at 5.0 µM (retest, dose inferred, filed as 0.5)
[18] = at 50.0 µM (retest, dose inferred, filed as 5.0)

Measured: growth inhibition

O=C(O)c1ccccc1/C=N/N=C1c2ccccc2-c2ccccc21
inactive: [1]; at 1.2 µM -3% | [1]; at 3.7 µM -1% | [1]; at 11.0 µM -1% | [1]; at 33.0 µM 0% | [1]; at 100.0 µM 2% | [2]; at 1.2 µM -1% | [2]; at 3.7 µM 0% | [2]; at 11.0 µM 1% | [2]; at 33.0 µM 0% | [2]; at 100.0 µM 7% | [3]; at 1.2 µM -4% | [3]; at 3.7 µM 3% | [3]; at 11.0 µM -2% | [3]; at 33.0 µM 9% | [3]; at 100.0 µM 15% | [4]; at 1.2 µM -1% | [4]; at 3.7 µM 0% | [4]; at 11.0 µM 0% | [4]; at 33.0 µM -1% | [4]; at 100.0 µM 3% | [5]; at 1.2 µM 0% | [5]; at 3.7 µM -6% | [5]; [17] 10% | [5]; at 11.0 µM 7% | [5]; at 33.0 µM 0% | [5]; [18] 45% | [5]; at 50.0 µM 50.8% | [5]; at 100.0 µM 13% | [6]; at 1.2 µM -2% | [6]; at 3.7 µM -1% | [6]; [17] 2% | [6]; at 11.0 µM -2% | [6]; at 33.0 µM 0% | [6]; [18] 15% | [6]; at 50.0 µM 61.4% | [6]; at 100.0 µM 11% | [7]; at 1.2 µM 0% | [7]; at 3.7 µM -1% | [7]; at 11.0 µM 0% | [7]; at 33.0 µM -10% | [7]; at 100.0 µM 8% | [8]; [17] -7% | [8]; [18] 60% | [8]; at 50.0 µM 50% | [9]; at 1.2 µM -4% | [9]; at 3.7 µM 0% | [9]; at 11.0 µM 0% | [9]; at 33.0 µM -5% | [9]; at 100.0 µM 1% | [10]; [17] -23% | [10]; at 50.0 µM 45.7% | [11]; at 1.2 µM -3% | [11]; at 3.7 µM -1% | [11]; [17] -9% | [11]; at 11.0 µM 9% | [11]; at 33.0 µM 7% | [11]; [18] -3% | [11]; at 50.0 µM 48.5% | [11]; at 100.0 µM 4% | [12]; at 1.2 µM -1% | [12]; at 3.7 µM 0% | [12]; at 11.0 µM -1% | [12]; at 33.0 µM 0% | [12]; at 100.0 µM 5% | [13]; at 1.2 µM 1% | [13]; at 3.7 µM 2% | [13]; at 11.0 µM 1% | [13]; at 33.0 µM -9% | [13]; at 100.0 µM 8% | [14]; at 1.2 µM 0% | [14]; at 3.7 µM 2% | [14]; at 11.0 µM 1% | [14]; at 33.0 µM 4% | [14]; at 100.0 µM 3% | [15]; [17] -1% | [15]; [18] 39% | [15]; at 50.0 µM 68.5% | [16]; at 1.2 µM -3% | [16]; at 3.7 µM -1% | [16]; at 11.0 µM 2% | [16]; at 33.0 µM -4% | [16]; at 100.0 µM 6%
active: [10]; [18] 79%
